Screening results as filed in PubChem.
ERp5 block: blocks human ERp5 reductase activity on insulin; Q15084; ERp5 insulin aggregation, absorbance 650 nm, 90 min; inhibition, % at 9.99 µM; 350,000 tested, 0.05% active; AID 651711;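 active = mean replicate inhibition above about 25%, with every replicate also reaching it, limit read from the data, passing the limit was not always enough; inconclusive = only one of those two criteria met; inactive = neither criterion met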
Rtt109 Vps75: blocks Candida albicans Rtt109/Vps75 acetyltransferase activity. Q5AAJ8. purified Rtt109/Vps75, ThioGlo CoA-SH fluorescence, 4 h. inhibition, % at 34.9 µM. 330,000 tested, 0.16% active. AID 540336;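 active = inhibition of at least 50% in every replicate; inconclusive = best replicate reaches 50% inhibition but some replicates fall short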
Target sequence (Q5AAJ8 whole entry, looked up): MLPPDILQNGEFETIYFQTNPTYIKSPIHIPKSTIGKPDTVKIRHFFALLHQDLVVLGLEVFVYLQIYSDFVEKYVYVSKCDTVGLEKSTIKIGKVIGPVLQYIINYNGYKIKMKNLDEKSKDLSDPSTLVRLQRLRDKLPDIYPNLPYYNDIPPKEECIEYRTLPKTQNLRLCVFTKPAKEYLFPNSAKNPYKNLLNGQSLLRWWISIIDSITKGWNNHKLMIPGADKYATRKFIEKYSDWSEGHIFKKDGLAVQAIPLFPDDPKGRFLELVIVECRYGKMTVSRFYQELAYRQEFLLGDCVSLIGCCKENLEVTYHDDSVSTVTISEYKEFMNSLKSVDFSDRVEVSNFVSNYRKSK
DENV2 CPE rescue: inhibitors of DENV2 cytopathic effect | DENV2-infected cells, cytopathic effect rescue, plate reader | CPE inhibition, % at 9.99 µM | 350,000 tested, 1.7% active | AID 651640; in the data active = CPE inhibition above about 20%, passing the limit was not always enough; inconclusive = no clear call, values can overlap the other calls; tested in BHK-21 cells;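 also: 0% = median of neutral control wells and 100% = median of positive control wells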
PDI inh: blocks human protein disulfide isomerase activity; PDI insulin aggregation turbidity, A650, 90 min; inhibition, % at 10 µM; 350,000 tested, 0.052% active;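 active = mean inhibition across replicates of 30% or more, whatever share of single replicates reach that level; inconclusive = mean inhibition below 30% while every single replicate reaches 30%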
SIRT5 inh: blocks human SIRT5 desuccinylation of peptide; inhibition, % at 15 µM; Q9NXA8; Purified SirT5, succinyl-peptide AMC, trypsin-coupled fluorescence; 330,000 tested, 1.1% active; in the data active = inhibition above about 15%; inconclusive = no clear call, values can overlap the other calls
Numbers without * were called inactive; ? = inconclusive; nt = not tested or not shown; ! = not confirmed by another sample. This is a sample that favours compounds with a hit; in the whole collection about 2.3% have one here.

SMILES	ERp5 block	Rtt109 Vps75	DENV2 CPE rescue	PDI inh	SIRT5 inh
CCc1ccc2cc(C)cc(C)c2n1	-10	nt	34*	nt	-1
C[C@@H]1CN([C@@H](C)CO)S(=O)(=O)c2ccc(C3=CCCCC3)cc2O[C@@H]1CN(C)C(=O)Cc1ccncc1	8	nt	17	nt	1
Cc1ccc(NC(=O)c2ccc3c(c2)OCO3)cc1Cl	3	-7	22*	0	3
CCC(=O)Nc1ccc2c(c1)OC[C@@H](C)N(C(C)=O)C[C@@H](C)[C@@H](OC)CN(C)C2=O	7	nt	24*	nt	-3
Cc1cc(NC(=O)COC(=O)Cn2[nH]c(=O)c3ccccc3c2=O)c([N+](=O)[O-])cc1C	4	-3	52*	23	nt
O=C(CSc1nnc(-c2ccncc2)o1)Nc1cccc(F)c1	-2	-2	13	1	-1
C[C@H](CO)N1C[C@H](C)[C@@H](CN(C)C(=O)Nc2ccccc2)Oc2ccc(NC(=O)NC3CCCCC3)cc2CC1=O	2	nt	-1	nt	-2
CO[C@@H]1CN(C)C(=O)c2ccc(NC(=O)Nc3cc(F)ccc3F)cc2OC[C@@H](C)N(C(=O)c2cnccn2)C[C@@H]1C	nt	nt	-2	nt	-2
CCN1CCN(c2cc(C)c3cc(NC(=S)NCCN(C)C)ccc3n2)CC1	-6	8	-6	-1	21*
CN(Cc1ccccc1)C(=O)c1nc[nH]c1C(=O)N1CCN(C(=O)OC(C)(C)C)CC1	3	-4	42*	-8	nt
CC1CCCCN1CCCNC(=O)c1c(O)nc2ccccn2c1=O (configuration not stated)	5	-5	19	3	-8
O=C(N[C@H](Cc1ccccc1)C(=O)NC1CCCCC1)[C@H]1O[C@@H](n2ccc(=O)[nH]c2=O)[C@H](O)[C@@H]1O	5	nt	28*	nt	-1
O=C(Cc1cccnc1)N1CC2(C1)[C@H](c1ccccc1)[C@H](CO)N2C(=O)C1CCCCC1	1	nt	-2	nt	7
Cc1noc(C)c1NC(=O)N(C)C[C@H]1Oc2ccc(NC(=O)Cc3cn(C)c4ccccc34)cc2C(=O)N([C@@H](C)CO)C[C@H]1C	-2	nt	-4	nt	10
C[C@@H]1CN([C@@H](C)CO)C(=O)Cc2cc(NC(=O)CCCCCC(=O)Nc3ccccc3N)ccc2O[C@@H]1CN(C)Cc1ccc(C(F)(F)F)cc1	-2	nt	96*	nt	1
CC(C)(C)n1nnnc1C(c1cc2ccccc2o1)N1CCCC1 (configuration not stated)	-2	nt	-5	nt	-2
CCC(=O)Nc1ccc2c(c1)OC[C@H](C)N(CCc1ccccc1)C[C@@H](C)[C@@H](OC)CN(C)C2=O	1	nt	0	nt	10
COc1ccc(C2/C=C\CN(Cc3ccncc3)CC(=O)N2Cc2ccc(F)cc2)cc1 (configuration not stated)	1	6	6	-7	16*
N#C[C@H]1[C@H](c2ccccc2C2=CCCCC2)[C@H](CO)N1C(=O)C1CCOCC1	1	nt	2	nt	17*
C[C@@H]1CN([C@@H](C)CO)C(=O)Cc2cc(NC(=O)NC3CCCCC3)ccc2O[C@H]1CN(C)CC1CCCCC1	-2	nt	-15	nt	14
C[C@H]1CN([C@@H](C)CO)C(=O)Cc2cc(NS(=O)(=O)c3ccc(Cl)cc3)ccc2O[C@H]1CN(C)Cc1ccc(Cl)c(Cl)c1	12	nt	8	nt	6
O=C(C[C@@H]1C[C@H]2c3cc(NS(=O)(=O)c4ccccc4)ccc3O[C@H]2[C@H](CO)O1)N1CCCCC1	0	nt	5	nt	5
Oc1ccc(Cl)cc1CNCc1ccc(Cl)cc1	2	-1	-1	13	-2
O=C(C[C@@H]1C[C@@H]2c3cc(NC(=O)Nc4ccccc4F)ccc3O[C@@H]2[C@H](CO)O1)NCC1CC1	-1	nt	68*	nt	4
C[C@H](CO)N1C[C@H](C)[C@H](CN(C)S(=O)(=O)c2ccc(F)cc2)Oc2cc(C3=CCCC3)ccc2S1(=O)=O	4	nt	-9	nt	2
COc1ccc(NC(=O)Nc2ccc3c(c2)C(=O)N([C@H](C)CO)C[C@H](C)[C@@H](CN(C)S(=O)(=O)c2ccc(C)cc2)OCCCC[C@@H](C)O3)cc1	-1	nt	-1	nt	-2
Cc1noc(C)c1S(=O)(=O)N(C)C[C@@H]1OCCCC[C@@H](C)Oc2ccc(NC(=O)C3CCCCC3)cc2C(=O)N([C@H](C)CO)C[C@@H]1C	-1	nt	1	nt	1
CC1CC(C)CN(S(=O)(=O)c2ccc3c(c2)oc(=O)n3CC(=O)NCc2cccnc2)C1 (configuration not stated)	7	-7	-4	-4	22*
